# Sampled rows, rich in hits. Any-hit rate of the full collection: about 12%.
# BAZ2B block = BAZ2B (human) inhibition; hit rate 4.4% among 360,000; Potency, µM (top dose mostly 114 µM), without a hit: at the highest dose activity change, negative = inhibition, most hits filed as inhibitors; AlphaScreen BAZ2B-H3K14Ac peptide displacement; Q9UIF8; AID 504333; also: % is scaled to controls: 0 for no effect and ±100 for the full control effect; nearly all actives have a fitted effect of over 60% in size
#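 AlphaScreen luminescence quantifies BAZ2B engagement of H3K14Ac peptide; the protein and biotinylated peptide are both at 50 nM final, buffer PBS pH 7.4 with 0.01% Tween-20, all steps at room temperature.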
# G9a block = G9a (human) methyltransferase inhibition | hit rate 8.8% among 350,000 | Q96KQ7 | AID 504332 | G9a H3K9 monomethylation, AlphaScreen, 2 h | Potency, µM (top dose mostly 102 µM), inactives show top-dose activity, negative = inhibition, actives largely listed as inhibitors; also: % is scaled to controls: 0 for no effect and ±100 for the full control effect; nearly all actives have a fitted effect of over 75% in size
#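 Compounds were preincubated with 20 nM G9a for 15 min, after which biotinylated H3K9 peptide (500 nM) and SAM (20 uM) started a 2 h room-temperature reaction. Monomethylated product was quantified by antibody-based AlphaScreen chemiluminescence.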
# PLK1 PBD block = PLK1 (human) polo-box domain binding inhibition; Potency, µM, for inactives: max response, negative = inhibition, hits mostly inhibitors; Plk1 PBD binding of FITC phosphopeptide, fluorescence polarization; AID 720504; P53350; hit rate 2.8% among 360,000; also: series mostly up to about 57 µM; % is scaled to controls: 0 for no effect and ±100 for the full control effect; nearly all actives have a fitted effect of over 65% in size
# Target sequence (P53350 whole entry, looked up, the tested form may be a part): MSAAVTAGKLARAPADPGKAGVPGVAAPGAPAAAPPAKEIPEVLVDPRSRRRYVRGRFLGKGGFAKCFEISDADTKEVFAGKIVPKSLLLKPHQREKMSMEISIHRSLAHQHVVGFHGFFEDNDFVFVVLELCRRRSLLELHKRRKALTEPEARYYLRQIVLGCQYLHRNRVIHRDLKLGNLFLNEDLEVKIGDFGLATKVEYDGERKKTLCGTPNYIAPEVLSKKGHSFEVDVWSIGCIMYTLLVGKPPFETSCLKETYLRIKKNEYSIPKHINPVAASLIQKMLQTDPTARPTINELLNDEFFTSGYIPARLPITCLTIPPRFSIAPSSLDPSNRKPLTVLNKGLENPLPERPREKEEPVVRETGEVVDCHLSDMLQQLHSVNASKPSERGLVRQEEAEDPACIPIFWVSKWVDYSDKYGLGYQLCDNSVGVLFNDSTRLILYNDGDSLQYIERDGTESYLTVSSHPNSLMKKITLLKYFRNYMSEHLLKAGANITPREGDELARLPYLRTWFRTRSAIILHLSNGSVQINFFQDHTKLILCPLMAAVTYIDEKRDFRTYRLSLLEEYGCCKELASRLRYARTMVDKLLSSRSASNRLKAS
# Sfp PPTase inh = blocks B. subtilis Sfp PPTase activity; hit rate 3.5% among 310,000; Potency, µM, inactives show largest response in the series, negative = inhibition, usual class: inhibitors; Q9F4F7; Biochemical Sfp PPTase activity, qHTS;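 also: the enzyme is Sfp with the accession as filed and its product quenches rhodamine fluorescence; 0% = enzyme reaction without inhibitor and -100% = no enzyme wells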
#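 Fluorescence-quenching assay: 15 nM Sfp-PPTase preincubated 15 min at room temperature with compound, then 5 uM rhodamine-CoA and 12.5 uM BHQ-2-labelled YbbR peptide added. Fluorescence (ex 525/em 598 nm) read at start and after 30 min; difference gives rate.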
# JMJD2A Tudor = blocks the human JMJD2A Tudor domain; hit rate 4.4% among 390,000; O75164; AlphaScreen JMJD2A-Tudor / H3K4me3 peptide binding; Potency, µM (doses to about 114 µM), for inactives: top-dose activity change, negative = inhibition, most hits filed as inhibitors; also: % is scaled to controls: 0 for no effect and ±100 for the full control effect; nearly all actives have a fitted effect of over 50% in size
# HP1b chromo inh = HP1-beta chromodomain-methylated histone interaction inhibition. AID 540317. P83916. hit rate 0.56% among 390,000. AlphaScreen HP1-beta / biotin-H3K9me3 peptide binding. Potency, µM (doses to about 114 µM), inactives show at the top dose activity change, negative = inhibition, most hits filed as inhibitors; also: nearly all actives have a fitted effect of over 70% in size
#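 HP1-beta protein (50 nM final) preincubated 30 min at room temperature with biotinylated H3(1-18)K9me3 peptide (50 nM) in PBS pH 7.4, 0.01% Tween-20, then compound added for 30 min. AlphaScreen streptavidin donor/nickel chelate acceptor beads (10 ug/mL final), 30 min dark, luminescence read.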
# Active calls of the source: *; ? = inconclusive; / = not tested or not shown; ! = not active in a repeat; [ ] = dose if it differs, or a comment. Calls follow the shape of the dose curve; as a rule, active = well fitted curve in the direction sought with a large enough effect; inconclusive = small, poorly fitted or top-dose-only effect, or another doubt; inactive = no such curve, though single readings can be large; an effect the other way counts as inactive or inconclusive. Potency is read from the fitted curve at half-maximal effect.
SMILES,BAZ2B block,G9a block,PLK1 PBD block,Sfp PPTase inh,JMJD2A Tudor,HP1b chromo inh
Cc1cccc(NC(=O)Cn2c(=O)nc(-c3ccccc3)c3ccccc32)c1C,-3%,1%[12.7 µM],/,/,-1%,45%
CCc1ccc(S(=O)(=O)Nc2cc(SCC(=O)O)c(O)c3ccccc23)cc1,?,3.5µM*,1.2µM*,4µM*,22µM*,?
Nc1n[nH]c(S(=O)(=O)CCCc2ccccc2)n1,-4%,50µM*,-8%,15%,-14%[11.4 µM],67%
C=CCn1c(-c2ccc(OC)cc2)csc1=Nc1c(C)n(C)n(-c2ccccc2)c1=O,?,?,-9%,-4%,?,-10%
CC(=O)Nc1ccc(S(=O)(=O)Nc2cc(C)ccn2)cc1,-11%,50µM*,-3%,9%,-10%,37%
CCOc1ccc(CNC(=O)CCC(=O)N2CC3CCCN3c3ccccc32)cc1 (stereo unspecified),50µM*,26%[59 µM],/,/,?,?
COc1ccc(CC(C)N2CCN(Cc3ccccc3)CC2)c(OC)c1 (stereo unspecified),-32%,-51%[59 µM],-5%,7%,?,28%
CCOC(=O)CC(=O)CSc1[nH]c(=O)cc(C)c1C#N,-30%,1%[59 µM],-1%,50µM*,-16%,45%
Cc1cccc(N2CCN(c3ccc4cc(S(=O)(=O)N5CCCCC5)ccc4n3)CC2C)c1 (stereo unspecified),-18%[57.1 µM],25µM*,3%,4%,?,41%
O=C(Nc1cc(C(F)(F)F)ccc1N1CCCCC1)c1ccc(Br)o1,?,0%,-3%,4%,8%,5%
Cc1ccc(S(=O)(=O)Nc2ccccc2C(=O)N2CCOCC2)cc1,4%,/,1%,4%,-8%,31%
CCn1c2ccccc2c2cc(NC(=O)c3coc(=O)c(Br)c3)ccc21,-11%,7.1µM*,/,2%,/,/
O=C(C(=O)N1CCC(c2ccccc2)CC1)c1ccc(F)c(F)c1,/,/,-3%,/,/,/
Cn1cccc1/C=N/n1c(-c2ccccc2)n[nH]c1=S,?,2%[0.501 µM],?,2%,3.5µM*,?
CCOc1ccc(-n2c(Cc3cc(=O)[nH]c(=O)[nH]3)nnc2SC(C)C)cc1,2%,-8%[59 µM],-13%,5%,-21%,21%
CC(=O)Oc1ccc(N2C(=O)C3C4C=CC(CC4)C3C2=O)cc1[N+](=O)[O-] (stereo unspecified),?,/,-3%,10%,-17%,43%
Oc1ccc2ccccc2c1Br,0%,?,?,15%,-22%,6%
CCN(CC)c1ccc(C(=O)N2CCC(c3ccncc3)CC2)cc1,?,?,/,/,-23%,20%
CC(=O)c1ccc(NC(=O)CC2Oc3ccc(C)cc3NC2=O)cc1 (stereo unspecified),-1%,-21%[59 µM],/,/,-17%,8%
CCC(Sc1ncnc2sc(C)c(C)c12)C(=O)OC (stereo unspecified),?,2µM*,-26%,0%,-20%,65%
O=C(NCc1ccc(Cl)cc1)c1cnc2sc(N3CCCC3)nn2c1=O,-1%,-2%[59 µM],/,/,79µM*,25%
O=C(COc1ccccc1)N1CCN(c2ccc([N+](=O)[O-])c(N3CCCCC3)c2)CC1,?,?,1%,12%,?,-24%
COCC(=O)Nc1ccc(N2CCOCC2)c(S(=O)(=O)Nc2ccccc2OC)c1,/,/,11µM*,/,-33%,?
Cc1cc2n(n1)SC(Nc1ccc(F)c(Cl)c1)N2 (stereo unspecified),-4%,1.4µM*,-14%,?,?,-28%
O=C(COC(=O)c1ccccn1)Nc1nc(-c2cccc([N+](=O)[O-])c2)cs1,56µM*,-7%,-2%,-13%,-18%,-3%
SMILES,BAZ2B block,G9a block,PLK1 PBD block,Sfp PPTase inh,JMJD2A Tudor,HP1b chromo inh
N#C/C(=C\c1ccc(C(=O)O)cc1)S(=O)(=O)c1cc(Br)ccc1Br,?,?,11µM*,19%,-27%,-8%
O=C(NCC(c1cccnc1)N1CCN(c2ccccc2F)CC1)C(=O)Nc1ccc(F)cc1F (stereo unspecified),-14%,-3%[59 µM],/,/,-24%,7%
Cc1cc(C)n(C(=O)CSc2nnc(SCC(=O)n3nc(C)cc3C)s2)n1,22%,79µM*,-2%,-15%,-26%,25%
Cc1ccc(-c2nc(S(=O)(=O)c3ccc(F)cc3)c(SCC(=O)NCC3CCCO3)o2)cc1 (stereo unspecified),1%,14µM*,19µM*,-7%,-19%[57.1 µM],-19%
CC(C)(C)OC(=O)N1CCC(c2c(C(=O)NCCN3CCCC3)cnn2-c2ccc(Cl)cc2)CC1,11%[57.1 µM],-7%[59 µM],/,/,-14%,11%
CC1(C)Cc2c(C#N)c(N3CCCC3)nc(-c3ccco3)c2CO1,26%,35µM*,/,18µM*,/,/
CCOc1ccccc1OCC(=O)Nc1cc2c(cc1C(=O)O)OCCCO2,-11%,25µM*,-15%,79µM*,-1%,57%
O=C(Nc1ccc2oc(=O)ccc2c1)c1cc([N+](=O)[O-])ccc1N1CCOCC1,-6%,-12%,-7%,2%,-2%,29%
CN(C)CCCNCCCNC(=O)c1ccccn1,-2%,?,-16%,-6%,5%[11.4 µM],7%
O=C(C[n+]1ccccc1)N/N=C/c1ccc(C(=O)O)cc1,79µM*,?,6%,/,-30%,52%
COc1ccc(CCNC(=O)C2CCN(c3nccc(C)n3)CC2)cc1,-10%,-8%,-14%,3%,-23%,29%
O=C(Nc1ccc(S(=O)(=O)NCc2ccco2)cc1)C1CCCCC1,-35%,45µM*,-11%,-19%,-18%,16%
CCc1nnc(NC(=O)c2ccc3ccccc3n2)s1,2%,50µM*,-23%,?,-8%,-11%
O=C(COc1ncnc2sccc12)N1CCN(C(=O)c2ccco2)CC1,?,50µM*,?,0%,?,20%
O=[N+]([O-])c1cccnc1SCc1c(F)cccc1Cl,?,/,4%,23%,-26%,7%
CC(=O)c1cccc(NC(=O)C(=O)Nc2cccc3ccccc23)c1,-1%,9%,-18%,23%,-17%,26%
COc1cc(OC)cc(C(=O)NCCSc2c[nH]c3ccccc23)c1,-28%,45µM*,-8%,7%,-31%,3%
c1ccc(OCCCCn2cnc3ccccc32)cc1,-3%,4%[59 µM],-5%,10%,1%,63%
COc1ccccc1NC(=O)c1cc(-c2ccc(C)o2)nc2ccccc12,-12%,40µM*,-13%,-5%,-10%,4%
CC(C)C[C@H]1CN(CCCC[C@@H]2CNC(=O)C(=O)N2Cc2ccccc2)C(=O)C(=O)N1CCc1ccccc1,/,/,-7%,/,/,/
CCOC(=O)CSC1=NC(=O)CS1,?,?,?,79µM*,-14%,29%
Cc1ccc(NC(=O)CSc2ncccc2C(=O)Oc2cccc([N+](=O)[O-])c2)cc1Cl,-8%,50µM*,-2%,?,-26%,23%
Cc1ccc(-n2ncc(C(=O)Nc3ccc4c(c3)OCO4)c2C2CCN(C(=O)OC(C)(C)C)CC2)c(C)c1,?,?,/,/,32µM*,-17%
CC(=O)C1=C(O)C(=O)N(Cc2ccccc2)C1c1ccco1 (stereo unspecified),?,50µM*,-9%,-5%,?,15%
COCCN(C(=O)CSc1nnc2cc(C)c3ccccc3n12)c1c(N)n(Cc2ccccc2)c(=O)[nH]c1=O,8%,16%[59 µM],1%,7%,-6%,45%
O=C(Cc1cc(C(=O)O)c2ccccc2n1)Nc1ccccc1,11%,35µM*,-20%,-1%,-10%,30%

# Screens: PubChem, National Center for Advancing Translational Sciences (NCATS)
